This is one part of a sample in which hits are shown more often than they occur.
GIRK2 act: Activates human GIRK2-containing potassium channels; HEK293 GIRK2/NPY4 cells, thallium flux fluorescence; activation (% efficacy), % for hits at 37.5 µM; 34,000 tested, under 10 active; AID 1259324;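 active means primary screen hit, no activity in plain HEK293 cells, and in GIRK2-only cells above 5% efficacy rising with concentration; inactive means the rest, including fluorescent compounds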;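 further: efficacy is normalized control-subtracted fluorescence 15 s after thallium addition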
AMPAR-TARP mod: modulates AMPAR-stargazin complexes; O88602+P19491; HEK293 GluA2+stargazin, membrane potential dye (FDSS), glutamate EC50; hits were called plate by plate, in both directions; calls only at 30 µM; 3.5% of 40,000 active;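 active means any of four per-well response measures lying three or more SD from its plate-wide compound average, in either direction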
Target sequence (O88602 whole entry, looked up): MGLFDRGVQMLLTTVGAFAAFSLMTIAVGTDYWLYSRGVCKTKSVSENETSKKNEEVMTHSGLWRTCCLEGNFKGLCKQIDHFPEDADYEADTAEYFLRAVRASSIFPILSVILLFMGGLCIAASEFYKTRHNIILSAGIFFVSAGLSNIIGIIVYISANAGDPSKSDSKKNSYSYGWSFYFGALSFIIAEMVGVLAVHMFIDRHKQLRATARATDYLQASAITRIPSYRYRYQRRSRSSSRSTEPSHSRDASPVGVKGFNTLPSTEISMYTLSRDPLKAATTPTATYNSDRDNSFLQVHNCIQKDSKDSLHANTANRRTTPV
Target sequence (P19491 whole entry, looked up): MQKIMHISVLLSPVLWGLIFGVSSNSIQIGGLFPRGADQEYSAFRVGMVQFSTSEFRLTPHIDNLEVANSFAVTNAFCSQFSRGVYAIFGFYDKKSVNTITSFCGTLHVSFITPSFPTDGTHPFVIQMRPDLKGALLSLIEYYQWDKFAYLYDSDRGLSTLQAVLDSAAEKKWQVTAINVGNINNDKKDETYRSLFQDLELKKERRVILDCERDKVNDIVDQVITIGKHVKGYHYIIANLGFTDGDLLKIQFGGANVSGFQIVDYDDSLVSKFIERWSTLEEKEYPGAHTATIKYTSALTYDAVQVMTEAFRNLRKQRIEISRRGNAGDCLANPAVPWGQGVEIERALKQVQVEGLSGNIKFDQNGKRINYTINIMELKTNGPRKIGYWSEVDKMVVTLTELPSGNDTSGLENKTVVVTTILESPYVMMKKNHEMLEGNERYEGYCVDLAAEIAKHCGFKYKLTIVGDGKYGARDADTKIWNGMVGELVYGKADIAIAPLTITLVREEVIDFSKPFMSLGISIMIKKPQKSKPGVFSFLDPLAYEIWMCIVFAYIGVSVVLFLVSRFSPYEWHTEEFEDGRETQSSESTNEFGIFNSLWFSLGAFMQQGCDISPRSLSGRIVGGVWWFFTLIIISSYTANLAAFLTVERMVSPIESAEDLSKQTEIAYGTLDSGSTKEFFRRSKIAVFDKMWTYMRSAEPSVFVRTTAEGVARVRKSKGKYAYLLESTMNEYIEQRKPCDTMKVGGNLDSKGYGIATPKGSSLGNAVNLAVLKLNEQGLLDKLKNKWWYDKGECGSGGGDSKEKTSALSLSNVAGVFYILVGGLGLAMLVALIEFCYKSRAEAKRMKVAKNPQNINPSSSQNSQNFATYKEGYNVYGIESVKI
Large screens that a line does not name were inactive; ! = repeats disagree.

CCOc1ccccc1C(=O)NC1CC(=O)N(c2ccc(C)c(C)c2)C1 (stereo not given)	AMPAR-TARP mod active (no result: GIRK2 act)
COc1ccc(SCC(=O)Nc2ccc(-c3nc4ccccc4[nH]3)cc2)cc1	none (no result: GIRK2 act)
O=C(Nc1sc2ccccc2c(=O)c1-c1ccc(Br)cc1)c1ccco1	none
CCn1ccc(C(=O)N(Cc2ccccc2)c2nc3ccc(Cl)cc3s2)n1	none (no result: AMPAR-TARP mod)
COc1ccc(S(=O)(=O)N2CCN(c3ccc(-c4ccncc4)nn3)CC2)cc1C	AMPAR-TARP mod active
COCCn1c(-c2ccc([N+](=O)[O-])cc2)nc2sc3ccccc3c(=O)c2c1=O	AMPAR-TARP mod active
O=C(NCCCn1cccc1)c1cc(-c2ccccc2)n[nH]1	none
COc1cc(C)c(Cl)cc1S(=O)(=O)NC(C)(C)C	none (no result: GIRK2 act)
COc1ccc(NC(=O)Cn2cc(OC)c(=O)cc2CSc2nnc(C)s2)cc1OC	none
COc1ccc(S(=O)(=O)CCC(=O)Nc2ccccc2Oc2ccccc2)cc1	none
CC(C)Cc1cnc2c(c1SCC(=O)NC1CCCC1)c(=O)n(C)c(=O)n2C	AMPAR-TARP mod active (no result: GIRK2 act)
COC(=O)c1sc(NC(=O)c2ccccc2)c(C#N)c1C	none
O=C(Cc1cc(-c2ccc3c(c2)OCO3)on1)NCc1ccc2c(c1)OCO2	none
O=S(=O)(c1cccs1)N1CCC(Cn2c(C(F)(F)F)nc3ccccc32)CC1	AMPAR-TARP mod active
CC(=O)N1CCc2c(sc(NC(=O)c3ccccc3)c2-c2nc3ccccc3s2)C1	none (no result: GIRK2 act)
CC1(C)COCN1C(=O)c1ccc(S(=O)(=O)N2CCCC2)o1	none
COc1ccccc1CCNC(=O)CC1CCCCN1S(=O)(=O)c1ccc(C)cc1 (stereo not given)	AMPAR-TARP mod active (no result: GIRK2 act)
C=CCN(CC=C)C(=O)c1cc(-c2ccccc2)nc2ccccc12	AMPAR-TARP mod active (no result: GIRK2 act)
COc1cc(/C=C/C(=O)NCCc2ccsc2)cc(OC)c1OC	none
CC(C)Sc1ccc(CC(=O)N2CCC(c3nnc(C(C)C)o3)CC2)cc1	AMPAR-TARP mod active
CCN(Cc1ccccc1)C(=O)c1cc2cccnc2n(Cc2ccccc2)c1=O	none
CCn1nccc1C(=O)Nc1ccc2c(c1)OCCO2	none
COc1cc(/C=C/C(=O)NCCCn2cccc2)cc(OC)c1OC	AMPAR-TARP mod active
CCn1ccc(C(=O)Nc2sc3c(c2-c2nc4ccccc4s2)CCN(C)C3)n1	AMPAR-TARP mod active (no result: GIRK2 act)
O=C(Cc1cc(-c2ccc3c(c2)OCCO3)on1)NCc1ccccc1	AMPAR-TARP mod active
COc1ccc2cc(CNc3ccccc3)c(=O)n(CC(=O)Nc3cc(C)ccc3C)c2c1	none (no result: GIRK2 act)
O=C(CCCc1ccccc1)NCC#CCN1CCc2ccccc2C1	AMPAR-TARP mod active
CC(C)N1CCc2c(sc(NC(=O)c3ccco3)c2-c2nc3ccccc3s2)C1	AMPAR-TARP mod active (no result: GIRK2 act)
CCCCN1CC(c2nc3ccccc3n2CCOc2cccc(C)c2)CC1=O (stereo not given)	AMPAR-TARP mod active (no result: GIRK2 act)
CC1CN(c2ccccc2)c2nc3c(c(=O)n(CC(=O)OCc4ccccc4)c(=O)n3C)n2C1 (stereo not given)	none (no result: GIRK2 act)
O=C(NCC(F)(F)F)C1CCN(C(=O)CSCc2ccccc2)CC1	none (no result: AMPAR-TARP mod)
Cc1c(O)ccc2cc(S(=O)(=O)c3ccc(F)cc3)c(=O)oc12	AMPAR-TARP mod active (no result: GIRK2 act)
COCCN1CCC(CNS(C)(=O)=O)CC1	none (no result: AMPAR-TARP mod)
CC(C)(C)c1cc(NC(=O)CSCc2ccccc2)n(CCO)n1	AMPAR-TARP mod active
CSc1ccccc1NC(=O)c1ccc(N2CCCCS2(=O)=O)cc1	none
CCCCS(=O)(=O)NCCNc1cc(-n2cccn2)ncn1	AMPAR-TARP mod active
Nc1nc2ccc(S(=O)(=O)N3CCCCC3)cc2s1	AMPAR-TARP mod active
CCCc1c(C(=O)Nc2cc(OC)ccc2OC)nnn1-c1ccccc1	none
C=CCN1CC(c2nc3ccccc3n2Cc2ccccc2Cl)CC1=O (stereo not given)	none (no result: GIRK2 act)
Cc1ccnc(SCCn2c(N3CCOCC3)nc3c2c(=O)n(C)c(=O)n3C)n1	AMPAR-TARP mod active (no result: GIRK2 act)
CCOc1ccccc1C(=O)NC1CC(=O)N(c2ccccc2)C1 (stereo not given)	none (no result: GIRK2 act)
CCC(=O)NCCOc1ccc(-c2cccs2)nn1	none
Cc1ccc(S(=O)(=O)/C(C#N)=C/N2CCN(Cc3ccc4c(c3)OCO4)CC2)cc1C	none
O=S(=O)(NCC(O)(c1ccco1)C1CC1)c1ccc(F)c(Cl)c1 (stereo not given)	AMPAR-TARP mod active
COc1ccc(C2(CNC(=O)C3CCN(S(C)(=O)=O)CC3)CCCC2)cc1	AMPAR-TARP mod active
Cc1ccc(N2CCn3c2nn(CC(=O)Nc2c(C)cc(C)cc2C)c(=O)c3=O)cc1	none (no result: GIRK2 act)
Cc1c(Cl)cccc1NC(=O)Cc1csc(SCC(=O)c2ccc3c(c2)OCO3)n1	none (no result: AMPAR-TARP mod)
Cn1c(=O)c2cc(C(=O)N3CCN(C(=O)c4ccco4)CC3)sc2n(C)c1=O	none
CCc1cc(=O)[nH]c(-n2nc(C3CC3)cc2NC(=O)C2CCCCC2)n1	none
O=C(Nc1ccc(Cl)c([N+](=O)[O-])c1)c1ccc(=O)n(Cc2ccccc2)c1	none
CSc1ccccc1NC(=O)C(=O)NCC(C)(O)C1CC1 (stereo not given)	none
COCCn1c(-c2ccc(F)cc2)nc2c(c(=O)c3ccccc3n2C)c1=O	none (no result: GIRK2 act)
CN1CCN(CC(O)COc2ccc(C(C)(C)CC(C)(C)C)cc2)CC1 (stereo not given)	none
NC(=O)c1ccc(NC(=O)Cn2nc(-c3ccco3)c3sc(N4CCCCC4)nc3c2=O)cc1	none
Cc1cccc(N2CCn3c2nc2c3c(=O)n(CC(=O)O)c(=O)n2C)c1	none (no result: GIRK2 act)
COc1ccc(C2(CNS(C)(=O)=O)CCCC2)cc1	none
COc1ccc(S(=O)(=O)N2CCCCC2CC(=O)NC2CCCCCC2)cc1 (stereo not given)	AMPAR-TARP mod active (no result: GIRK2 act)
COc1cc(-c2ccc(SCC(=O)Nc3ccc(C)c(F)c3)nn2)cc(OC)c1OC	none
CSc1ccc(CC(=O)Nc2ccc3nc(C)sc3c2)cc1	none (no result: GIRK2 act)
CC(=O)N1CCc2c(sc(NC(=O)c3cc(C)n(C)n3)c2-c2nc3ccccc3s2)C1	AMPAR-TARP mod active
O=C(Nc1ccc2nccnc2c1)c1csc2c1CCCC2	AMPAR-TARP mod active
CC(C)(C)C(=O)Nc1sc(SCC(=O)NC2CC2)nc1-c1ccccc1	none
COc1ccc(CCNC(=O)CC2CCCCN2S(=O)(=O)c2ccc(Cl)cc2)cc1OC (stereo not given)	AMPAR-TARP mod active (no result: GIRK2 act)
Fc1cccc(Nc2nc(N3CCCCC3)c3[nH]cnc3n2)c1	none
O=S(=O)(Cc1cccc(F)c1)NCC(O)c1ccc(C(F)(F)F)cc1 (stereo not given)	AMPAR-TARP mod active
CSc1ccc(CC(=O)Nc2sc3c(c2C#N)CCCCC3)cc1	none (no result: GIRK2 act)
CC(=O)Nc1ccc(C(=O)NCCNC(=O)C(C)Oc2ccc(Cl)cc2Cl)cc1 (stereo not given)	none
C=CCN1CC(c2nc3ccccc3n2Cc2c(Cl)cccc2Cl)CC1=O (stereo not given)	AMPAR-TARP mod active (no result: GIRK2 act)
CCC(=O)Nc1sc(SCC(N)=O)nc1-c1ccccc1	none
O=C(NCc1n[nH]c(=O)c2ccccc12)c1ccc[nH]c1=O	none
CCN(CC)CCNC(=O)C(=O)Nc1cc([N+](=O)[O-])ccc1C	none (no result: GIRK2 act)
COc1cccc(NC(=O)C(=O)NCC(c2cccc(OC)c2)N2CCOCC2)c1 (stereo not given)	none
